The whole screen tested about 5,500 compounds, of which about 2,000 (36%) were called active. Not shown: some 18% with an inconclusive outcome. No stated cut-off is given here; in the data, active means normalized growth mostly below about 0.91 (no sharp cut-off); inconclusive means no clear call, values can overlap the other calls; inactive means mostly above about 0.92. Some of the results follow.
Assay: chemical genetic growth profiling, strain panel (AID 1159580);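 further: tested at 20 µM; growth read once vehicle control cultures reached saturation at 30 °C; 1 = growth at the plate median or of vehicle wells; lower values mean less growth of the strain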
Settings: S. cerevisiae deletion strains, growth OD

Measured: normalized growth

O=c1cccc2ccc(O)c(O)c2c1O
inactive: locus YAL030W, strain snc1, hits give low values 0.948 | locus YBR021W, strain FUR4, hits give low values 1.02 | locus YBR171W, strain sec66, hits give low values 0.928 | locus YCL011C, strain gbp2, hits give low values 0.913 | locus YCL016C, strain dcc1, hits give low values 0.938 | locus YCL061C, strain MRC1, hits give low values 0.949 | locus YCL069W, strain vba3, hits give low values 0.945 | locus YCR088W, strain abp1, hits give low values 0.961 | locus YDL005C, strain med2, hits give low values 1 | locus YDL040C, strain nat1, hits give low values 1 | locus YDL185W, strain tfp1, hits give low values 0.955 | locus YDR001C, strain nth1, hits give low values 0.975 | locus YDR195W, strain ref2 1.06 | locus YEL037C, strain rad23, hits give low values 0.938 | locus YEL061C, strain CIN8 (second series), hits give low values 0.922 | locus YER016W, strain bim1, hits give low values 0.96 | locus YER110C, hits give low values 1.01 | locus YGL078C, strain dbp3, hits give low values 1.03 | locus YGL167C, strain pmr1, hits give low values 0.955 | locus YGL227W, strain vid30, hits give low values 1.01 | locus YGL240W, strain doc1, hits give low values 0.995 | locus YHR013C, strain ard1, hits give low values 0.962 | locus YIL125W, strain kgd1, hits give low values 1.01 | locus YJL092W, strain hpr5, hits give low values 0.963 | locus YJL115W, strain asf1, hits give low values 0.954 | locus YJL154C, strain vps35, hits give low values 0.961 | locus YJL168C, strain set2, hits give low values 0.937
active: locus YAL021C, strain ccr4, hits give low values 0.443 | locus YAL026C, strain drs2, hits give low values 0.791 | locus YBL061C, strain skt5, hits give low values 0.901 | locus YBR009C, strain hhf1, hits give low values 0.822 | locus YBR023C, strain chs3, hits give low values 0.887 | locus YBR229C, strain ROT2, hits give low values 0.385 | locus YBR231C, strain swc5, hits give low values 0.853 | locus YCL029C, strain bik1, hits give low values 0.598 | locus YDL035C, strain GPR1, hits give low values 0.117 | locus YDL074C, strain BRE1, hits give low values 0.241 | locus YDL101C, strain DUN1, hits give low values 0.145 | locus YDL134C, strain PPH21, hits give low values 0.112 | locus YDL192W, strain arf1, hits give low values 0.579 | locus YDR069C, strain doa4, hits give low values 0.625 | locus YDR101C, strain arx1, hits give low values 0.734 | locus YDR137W, strain rgp1, hits give low values 0.161 | locus YDR159W, strain sac3, hits give low values 0.261 | locus YDR162C, strain NBP2, hits give low values 0.0859 | locus YDR297W, strain sur2, hits give low values 0.92 | locus YDR318W, strain mcm21, hits give low values 0.709 | locus YDR334W, strain swr1, hits give low values 0.885 | locus YDR335W, strain msn5, hits give low values 0.748 | locus YDR388W, hits give low values 0.718 | locus YDR392W, strain spt3, hits give low values 0.715 | locus YDR502C, strain sam2, hits give low values 0.372 | locus YEL003W, strain gim4, hits give low values 0.823 | locus YEL061C, strain CIN8, hits give low values 0.301 | locus YER015W, strain faa2, hits give low values 0.816 | locus YER111C, strain swi4, hits give low values 0.403 | locus YER155C, strain BEM2 (second series), hits give low values 0.73 | locus YER155C, strain BEM2, hits give low values 0.652 | locus YER167W, strain BCK2, hits give low values 0.45 | locus YFR010W, strain ubp6, hits give low values 0.795 | locus YGL086W, strain mad1, hits give low values 0.365 | locus YGL173C, strain kem1, hits give low values 0.791 | locus YGL248W, strain PDE1, hits give low values 0.185 | locus YGL253W, strain hxk2, hits give low values 0.875 | locus YGR135W, strain pre9, hits give low values 0.523 | locus YGR252W, strain gcn5, hits give low values 0.501 | locus YHR027C, strain rpn1, hits give low values 0.841 | locus YHR079C, strain IRE1 (second series), hits give low values 0.702 | locus YHR094C, strain hxt1, hits give low values 0.914 | locus YHR129C, strain ARP1, hits give low values 0.294 | locus YHR142W, strain chs7, hits give low values 0.762 | locus YHR200W, strain rpn10, hits give low values 0.626 | locus YIL066C, strain RNR3, hits give low values 0.104 | locus YIL073C, strain SPO22, hits give low values 0.134 | locus YIR030C, strain dcg1, hits give low values 0.836 | locus YJL095W, strain BCK1 (second series), hits give low values 0.871 | locus YJL095W, strain BCK1, hits give low values 0.0994 | locus YJL129C, strain trk1, hits give low values 0.562 | locus YJL134W, strain LCB3, hits give low values 0.477 | locus YJL164C, strain tpk1, hits give low values 0.844 | locus YJL166W, strain qcr8, hits give low values 0.872

Source: PubChem BioAssay AID1159580 (chemical genetic matrix, 2015)
